Measured values: PubChem BioAssay (NCI)
This is part of a sample that, as a whole, favours compounds with a hit. Of some 83,000 tested, about 20% had one in any assay.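 Negative percent growth values reflect cell death: -40 means 40% of the cells present at the start died, and -100 means all died.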 Calls of active or inactive are those of the source.

These molecules were tested on SNB-75 CNS (assay: NCI-60 one-dose screen, 48 h (100 = growth as untreated, 0 = no growth, -100 = all killed)). Conditions: 10 µM unless noted.
Experimental: Growth inhibition of the SNB-75 human tumor cell line is measured as a screen for anti-cancer activity. Cells are grown in 96 well plates and exposed to the test compound for 48 hours. Compounds are tested at a single concentration, which is 10^-5 M for most compounds. The reported endpoint is percent growth (GI% or GIPRCNT), where numbers from 0 - 100% represent growth inhibition, and numbers from -100% - 0 represent cell death. For example, a value of 40 represents 60% growth inhibition. A value of 0 means no net growth occurred over the course of the experiment. A value of -40 indicates 40% of cells at the beginning of the experiment died by the end of the experiment. A value of -100 means all cells are dead at the end of the experiment.
NCI-60 Human Tumor Cell Lines Screen was performed using the standard one-dose NCI protocol, which is described in more detail at https://dtp.cancer.gov/discovery_development/nci-60/default.htm.
Compounds with GIPRCNT values below 10 were considered active. Activity score was based on GIPRCNT using the following formula: […]
Score is 0 for GIPRCNT values of 100 or above, 50 for GIPRCNT values of 0, and 100 for GIPRCNT values of -100.

Row | SMILES | growth
1 | Oc1ccc2c3c1OC1[C@@H](O)CC[C@@]4(O)[C@@H](C2)N(CC2CCC2)CC[C@]314 (stereo not given in full) | 97.9% (inactive)
2 | CCCCN1CCCC[C@@H]1C(=O)N[C@H](C(=O)N(C)[C@H](C[C@@H](OC(C)=O)c1nc(C(=O)NC2CCC(C(=O)OC)CC2)cs1)C(C)C)C(C)C (stereo not given in full) | -4.95% (active)
3 | C[N+]12CN3CN(CN(C3)C1)C2 | 46.8% (inactive)
4 | C=CC[n+]1ccc(-c2cc[n+](CC=C)cc2)cc1 | 92.5% (inactive)
5 | Cc1c(C)c([N+](=O)[O-])c(C)c(C)c1[N+](=O)[O-] | 113% (inactive)
6 | Cc1ccc(S(=O)(=O)F)cc1C(=O)O | 76.8% (inactive)
7 | ClCCN(CCCl)c1nc(Cl)c(C2CC(c3ccccc3)=NN2c2cc(Cl)cc(Cl)c2)s1 (stereo not given) | 96.4% (inactive)
8 | Brc1ccc2c(c1)c(-c1nc(-c3c[nH]c4ncccc34)cs1)cn2CCN1CCOCC1 | 56.4% (inactive)
9 | CCC(=O)Nc1ccc(Cl)c(Cl)c1 | 102% (inactive)
10 | CC[S][Hg][Cl] | 93.6% (inactive)
11 | CC[C@H](NC(=O)[C@H]1CCCCN1C)C(=O)N(C)[C@H](C[C@@H](OC(C)=O)c1nc(C(=O)N[C@@H](Cc2ccccc2)C[C@H](C)C(=O)O)cs1)C(C)C | 24.9% (inactive)
12 | O=[N+]([O-])CC(c1ccccc1Cl)c1c(-c2ccccc2)[nH]c2ccccc12 (stereo not given) | 6.44% (active)
13 | CCn1c2ccccc2c2cc(C(=O)c3cccc4c3CCCN4)ccc21 | 91.6% (inactive)
14 | CC12CCC3C(CCC4=CC(=O)CCC43CF)C1CCC2=O (stereo not given) | 90.1% (inactive)
15 | CC[C@H](C)[C@H](NC(=O)[C@H]1CCCCN1C)C(=O)N(C)[C@H](C[C@@H](OC(C)=O)c1nc(C(=O)N[C@@H](Cc2ccccc2)C[C@H](C)C(=O)OC)cs1)C(C)C | 31.8% (inactive)
16 | C#C[C@]1(OC(=O)CCCCCC)CC[C@H]2[C@@H]3CCC4=CC(=O)CC[C@@H]4[C@H]3CC[C@@]21C | 81.5% (inactive)
17 | COc1cccc2c1c(C(=O)C(=O)Nc1cc(C)no1)cn2Cc1ccc(F)cc1 | 53.6% (inactive)
18 | COc1cccc(/C=C/[N+](=O)[O-])c1 | 68.1% (inactive)
19 | N/C(=N/N=C/c1ccncc1)N[N+](=O)[O-] | 96% (inactive)
20 | CCC1CN1CCCCN1CC1CC (stereo not given) | 81.7% (inactive)

Row | SMILES | growth
21 | O=P(Oc1ccc(Cl)cc1)(N1CC1)N1CC1 | 74.2% (inactive)
22 | COC(=O)[C@@H](C)C[C@H](Cc1ccc(F)cc1)NC(=O)c1csc([C@@H](C[C@H](C(C)C)N(C)C(=O)[C@@H](NC(=O)[C@H]2CCCCN2C)C2CC2)OC(C)=O)n1 | 54.3% (inactive)
23 | CC1(C)CN1P(=O)(N1CC1(C)C)N1CC1(C)C (stereo not given) | 72.7% (inactive)
24 | Cc1ccc(C(=O)NCCCOc2ccc(N3C(N)=NC(N)=NC3(C)C)cc2Cl)cc1S(=O)(=O)F | 87.6% (inactive)
25 | C[C@]12CCc3sc(-c4cccc(F)c4)nc3C1=CC[C@@H]1[C@@H]2CC[C@]2(C)C(=O)CC[C@@H]12 | 44.6% (inactive)
26 | COC(=O)[C@@H](C)C[C@H](Cc1ccccc1)NC(=O)c1csc([C@@H](C[C@H](C(C)C)N(C)C(=O)C2(NC(=O)[C@H]3CCCCN3C)CCC2)OC(C)=O)n1 | 28.5% (inactive)
27 | COC(=O)[C@@H](C)C[C@H](Cc1ccccc1)NC(=O)c1csc([C@@H](C[C@H](C(C)C)N(C)C(=O)C2(NC(=O)[C@H]3CCCCN3C)CC2)OC(C)=O)n1 | 26.5% (inactive)
28 | COC(=O)N[C@H]1CCc2c(Br)c(OC)c(OC)c(OC)c2-c2ccc(SC)c(=O)cc21 | 29.1% (inactive)
29 | C[C@]12CCc3sc(NCCc4ccccc4)nc3C1=CC[C@@H]1[C@@H]2CC[C@]2(C)C(=O)CC[C@@H]12 | 85.5% (inactive)
30 | C[C@]12CC[C@H]3[C@@H](CC[C@]4(O)C[C@@H](O[C@@H]5O[C@H](CO)[C@@H](O[C@@H]6OC[C@@H](O)[C@H](O)[C@H]6O)[C@H](O)[C@H]5O)CC[C@]34C=O)[C@@]1(O)CC[C@@H]2C1=CC(=O)OC1 | 28% (inactive)
31 | O=C(CCl)c1ccc([N+](=O)[O-])o1 | 51.3% (inactive)
32 | N#C[Se]Cc1cc(-c2ccccc2)n(-c2ccc(S(N)(=O)=O)cc2)n1 | -38.3% (active)
33 | COc1cc2c(cc1OCCCCn1c(-c3cccs3)nc3ccccc31)N=C[C@@H]1CCCN1C2=O | -65.4% (active)
34 | C=C1[C@@H](C)[C@H]2[C@H](Cc3ccccc3)NC(=O)[C@]23[C@@H](O)/C=C/[C@@](C)(O)C(=O)[C@@H](C)C/C=C/[C@H]3[C@@H]1O | -8.47% (active)
35 | COc1cc2c(cc1OCCCCCn1c(-c3ccco3)nc3ccccc31)N=C[C@@H]1CCCN1C2=O | -64.2% (active)
36 | COc1ccc2c(c1)c(C1(O)CC(CSC#N)OC1=O)cn2C(=O)c1ccc(Cl)cc1 (stereo not given) | 83.7% (inactive)
37 | COc1ccc(/C=C/c2cc(OC)c(OC)c(OC)c2)cc1NC(=O)/C=C/c1ccc(F)cc1 | 3.26% (active)
38 | Fc1ccc2c(c1)c(-c1nc(-c3c[nH]c4ncccc34)cs1)cn2CCN1CCOCC1 | 32.9% (inactive)
39 | COc1cc(NC(C)CCCNC2CN3CCC2CC3)c2ncccc2c1 (stereo not given) | 78.1% (inactive)
40 | Clc1ccc(CSC(Cn2ccnc2)c2ccc(Cl)cc2Cl)cc1 (stereo not given) | 57.9% (inactive)
